Reference: the supplement of paper PMC11732987, “Enantioselective OTUD7B fragment discovery through chemoproteomics screening and high-throughput optimisation” (Communications Chemistry, 2025)

Experiments:
Assay in all cases: log2 ratio of Biotin-Ahx-Ub-VS probe labelling (fragment/DMSO); higher = less target engagement (more negative = stronger competition), active = hit call of the paper (q ≤ 0.05, log2 ratio ≤ -1)
Details in all cases: compound concentration: 200 uM; treatment time: 3 h
USP42 = target: T1, USP42 (UniProt Q9H9J4)
T1 sequence (whole entry): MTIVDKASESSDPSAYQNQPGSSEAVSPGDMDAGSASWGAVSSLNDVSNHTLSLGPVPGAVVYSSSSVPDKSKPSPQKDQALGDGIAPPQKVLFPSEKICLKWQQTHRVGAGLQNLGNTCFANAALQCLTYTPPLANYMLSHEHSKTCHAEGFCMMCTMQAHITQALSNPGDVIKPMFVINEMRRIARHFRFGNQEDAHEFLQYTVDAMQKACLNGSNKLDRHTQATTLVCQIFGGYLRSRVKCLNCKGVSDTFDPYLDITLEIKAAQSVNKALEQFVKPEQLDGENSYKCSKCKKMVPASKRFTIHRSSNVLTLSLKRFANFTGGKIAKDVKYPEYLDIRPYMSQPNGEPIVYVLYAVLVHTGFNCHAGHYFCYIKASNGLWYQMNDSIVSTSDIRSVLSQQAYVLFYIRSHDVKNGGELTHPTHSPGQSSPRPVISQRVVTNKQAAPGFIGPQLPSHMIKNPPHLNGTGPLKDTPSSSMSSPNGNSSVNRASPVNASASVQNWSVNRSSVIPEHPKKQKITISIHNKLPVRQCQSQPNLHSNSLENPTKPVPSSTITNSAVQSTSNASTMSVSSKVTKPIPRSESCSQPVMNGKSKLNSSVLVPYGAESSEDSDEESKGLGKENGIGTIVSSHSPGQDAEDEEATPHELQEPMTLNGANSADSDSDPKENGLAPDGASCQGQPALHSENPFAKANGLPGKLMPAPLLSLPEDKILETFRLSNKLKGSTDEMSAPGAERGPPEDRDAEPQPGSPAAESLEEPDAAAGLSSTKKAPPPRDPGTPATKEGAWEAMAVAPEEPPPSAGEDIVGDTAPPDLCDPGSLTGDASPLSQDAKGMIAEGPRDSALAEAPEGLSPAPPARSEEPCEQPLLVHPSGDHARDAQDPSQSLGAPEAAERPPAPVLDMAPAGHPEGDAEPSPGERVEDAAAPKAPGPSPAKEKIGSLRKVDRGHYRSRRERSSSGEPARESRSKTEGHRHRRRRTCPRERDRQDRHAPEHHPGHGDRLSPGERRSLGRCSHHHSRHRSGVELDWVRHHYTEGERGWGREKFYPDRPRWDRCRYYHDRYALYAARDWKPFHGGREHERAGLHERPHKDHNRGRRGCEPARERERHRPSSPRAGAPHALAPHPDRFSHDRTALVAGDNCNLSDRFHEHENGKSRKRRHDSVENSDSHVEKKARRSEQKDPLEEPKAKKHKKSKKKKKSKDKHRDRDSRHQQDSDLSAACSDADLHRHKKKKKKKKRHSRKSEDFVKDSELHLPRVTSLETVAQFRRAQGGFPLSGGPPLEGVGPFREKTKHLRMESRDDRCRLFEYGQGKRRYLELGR
Summary of the method: (§1)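 Labelled DUBs from HEK293T lysate were NeutrAvidin-enriched, digested with LysC and trypsin, and run by diaPASEF LC-MS/MS. Before that, each 495 µg sample in Tris/CHAPS/IGEPAL buffer with protease inhibitors was treated in triplicate with fragment at 200 µM or vehicle for 3 h, then with Biotin-Ahx-Ub-VS at 0.5 µM final for 1 h. Values are average log2 ratios of fragment over vehicle by unpaired t-test, based on global-median-normalised Spectronaut label-free quantities from proteins with ≥2 unique peptides.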

USP46 = USP46 (UniProt P62068)
Summary of the method: as §1

USP47 = target: T2, USP47 (UniProt Q96K76)
T2 sequence (whole entry): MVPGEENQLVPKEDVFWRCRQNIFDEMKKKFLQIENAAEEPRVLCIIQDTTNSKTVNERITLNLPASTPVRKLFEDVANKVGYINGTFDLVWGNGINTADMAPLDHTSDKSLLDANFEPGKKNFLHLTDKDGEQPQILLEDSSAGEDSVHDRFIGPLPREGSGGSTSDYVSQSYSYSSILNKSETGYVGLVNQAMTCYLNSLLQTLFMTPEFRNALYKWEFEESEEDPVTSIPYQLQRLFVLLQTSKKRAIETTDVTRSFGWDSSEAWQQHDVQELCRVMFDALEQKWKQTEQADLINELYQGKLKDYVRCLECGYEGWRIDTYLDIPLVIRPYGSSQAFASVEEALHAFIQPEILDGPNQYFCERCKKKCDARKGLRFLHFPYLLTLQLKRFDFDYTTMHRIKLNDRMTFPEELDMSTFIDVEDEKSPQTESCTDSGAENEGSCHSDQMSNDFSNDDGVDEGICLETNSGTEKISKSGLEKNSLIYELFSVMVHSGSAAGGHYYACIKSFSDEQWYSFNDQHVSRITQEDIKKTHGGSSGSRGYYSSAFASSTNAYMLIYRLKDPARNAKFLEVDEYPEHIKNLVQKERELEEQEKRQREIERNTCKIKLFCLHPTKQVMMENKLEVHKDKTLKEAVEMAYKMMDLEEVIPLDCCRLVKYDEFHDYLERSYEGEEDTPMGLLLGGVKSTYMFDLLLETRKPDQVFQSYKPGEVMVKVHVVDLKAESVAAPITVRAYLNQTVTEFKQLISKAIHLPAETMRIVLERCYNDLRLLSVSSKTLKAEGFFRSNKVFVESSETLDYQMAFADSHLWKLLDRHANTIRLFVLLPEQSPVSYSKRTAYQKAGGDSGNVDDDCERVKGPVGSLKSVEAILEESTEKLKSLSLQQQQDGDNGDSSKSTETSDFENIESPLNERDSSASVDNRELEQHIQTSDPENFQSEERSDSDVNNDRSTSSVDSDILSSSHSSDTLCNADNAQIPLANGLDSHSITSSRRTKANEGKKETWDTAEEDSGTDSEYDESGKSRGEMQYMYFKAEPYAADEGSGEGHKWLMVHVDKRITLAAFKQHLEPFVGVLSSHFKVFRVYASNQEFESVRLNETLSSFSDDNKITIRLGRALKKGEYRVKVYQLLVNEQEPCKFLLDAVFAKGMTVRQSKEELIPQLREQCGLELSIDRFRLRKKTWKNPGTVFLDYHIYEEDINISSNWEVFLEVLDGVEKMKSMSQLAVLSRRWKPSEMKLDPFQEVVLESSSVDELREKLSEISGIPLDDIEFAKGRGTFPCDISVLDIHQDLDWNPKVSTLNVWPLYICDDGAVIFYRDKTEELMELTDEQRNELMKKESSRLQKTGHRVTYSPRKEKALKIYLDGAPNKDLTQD
Summary of the method: as §1

USP48 = target: T3, USP48 (UniProt Q86UV5)
T3 sequence (whole entry): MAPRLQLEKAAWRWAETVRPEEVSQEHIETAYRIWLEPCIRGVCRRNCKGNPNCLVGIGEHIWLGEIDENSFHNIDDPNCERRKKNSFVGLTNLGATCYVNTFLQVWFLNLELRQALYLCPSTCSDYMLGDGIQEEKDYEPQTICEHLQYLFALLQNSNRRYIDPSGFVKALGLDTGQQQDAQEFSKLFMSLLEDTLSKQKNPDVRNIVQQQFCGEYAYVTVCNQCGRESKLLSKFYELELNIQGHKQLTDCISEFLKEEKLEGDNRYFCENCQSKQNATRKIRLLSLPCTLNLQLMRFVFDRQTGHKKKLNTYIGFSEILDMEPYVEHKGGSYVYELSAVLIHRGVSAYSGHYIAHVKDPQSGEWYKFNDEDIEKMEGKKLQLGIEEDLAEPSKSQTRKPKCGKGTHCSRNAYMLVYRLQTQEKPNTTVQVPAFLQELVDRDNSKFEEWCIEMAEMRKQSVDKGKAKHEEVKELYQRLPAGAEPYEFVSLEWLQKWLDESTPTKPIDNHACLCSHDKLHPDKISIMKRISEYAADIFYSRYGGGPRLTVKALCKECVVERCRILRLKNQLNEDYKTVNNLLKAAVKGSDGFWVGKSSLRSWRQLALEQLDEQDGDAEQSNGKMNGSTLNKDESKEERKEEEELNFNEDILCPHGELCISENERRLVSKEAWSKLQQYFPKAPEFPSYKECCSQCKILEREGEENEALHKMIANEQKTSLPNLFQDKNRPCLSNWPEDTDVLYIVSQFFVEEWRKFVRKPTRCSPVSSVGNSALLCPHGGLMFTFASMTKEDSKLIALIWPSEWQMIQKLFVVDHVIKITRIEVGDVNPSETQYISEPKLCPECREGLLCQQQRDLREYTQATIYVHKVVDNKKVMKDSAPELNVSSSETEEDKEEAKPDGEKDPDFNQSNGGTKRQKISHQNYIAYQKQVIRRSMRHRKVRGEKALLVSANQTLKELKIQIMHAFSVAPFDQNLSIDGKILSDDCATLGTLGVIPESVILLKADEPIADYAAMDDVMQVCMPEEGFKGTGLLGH
Summary of the method: as §1

USP5 = target: T4, USP5 (UniProt P45974)
T4 sequence (whole entry): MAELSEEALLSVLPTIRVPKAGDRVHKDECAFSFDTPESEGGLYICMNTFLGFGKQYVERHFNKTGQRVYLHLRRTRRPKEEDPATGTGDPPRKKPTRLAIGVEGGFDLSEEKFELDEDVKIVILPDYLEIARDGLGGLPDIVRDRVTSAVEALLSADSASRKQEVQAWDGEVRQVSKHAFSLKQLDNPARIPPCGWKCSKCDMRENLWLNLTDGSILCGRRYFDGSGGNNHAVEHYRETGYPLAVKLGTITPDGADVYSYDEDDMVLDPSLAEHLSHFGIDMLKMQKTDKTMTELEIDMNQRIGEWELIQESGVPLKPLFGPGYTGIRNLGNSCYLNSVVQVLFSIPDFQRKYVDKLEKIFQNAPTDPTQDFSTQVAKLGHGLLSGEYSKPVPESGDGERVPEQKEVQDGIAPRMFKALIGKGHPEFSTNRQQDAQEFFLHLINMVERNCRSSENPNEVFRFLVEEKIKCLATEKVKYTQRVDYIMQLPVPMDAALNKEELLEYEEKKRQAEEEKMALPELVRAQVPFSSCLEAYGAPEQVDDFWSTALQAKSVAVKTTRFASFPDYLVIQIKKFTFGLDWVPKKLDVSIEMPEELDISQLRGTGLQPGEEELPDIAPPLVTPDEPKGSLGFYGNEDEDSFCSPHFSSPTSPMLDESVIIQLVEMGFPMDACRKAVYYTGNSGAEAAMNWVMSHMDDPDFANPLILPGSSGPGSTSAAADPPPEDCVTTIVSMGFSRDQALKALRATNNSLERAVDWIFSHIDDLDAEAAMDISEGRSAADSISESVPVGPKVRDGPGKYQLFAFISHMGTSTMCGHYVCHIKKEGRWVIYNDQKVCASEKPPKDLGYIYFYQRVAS
Summary of the method: as §1

USP54 = USP54 (UniProt Q70EL1)
Summary of the method: as §1

USP7 = USP7 (UniProt Q93009)
Summary of the method: as §1

USP8 = target: T5, USP8 (UniProt P40818)
T5 sequence (whole entry): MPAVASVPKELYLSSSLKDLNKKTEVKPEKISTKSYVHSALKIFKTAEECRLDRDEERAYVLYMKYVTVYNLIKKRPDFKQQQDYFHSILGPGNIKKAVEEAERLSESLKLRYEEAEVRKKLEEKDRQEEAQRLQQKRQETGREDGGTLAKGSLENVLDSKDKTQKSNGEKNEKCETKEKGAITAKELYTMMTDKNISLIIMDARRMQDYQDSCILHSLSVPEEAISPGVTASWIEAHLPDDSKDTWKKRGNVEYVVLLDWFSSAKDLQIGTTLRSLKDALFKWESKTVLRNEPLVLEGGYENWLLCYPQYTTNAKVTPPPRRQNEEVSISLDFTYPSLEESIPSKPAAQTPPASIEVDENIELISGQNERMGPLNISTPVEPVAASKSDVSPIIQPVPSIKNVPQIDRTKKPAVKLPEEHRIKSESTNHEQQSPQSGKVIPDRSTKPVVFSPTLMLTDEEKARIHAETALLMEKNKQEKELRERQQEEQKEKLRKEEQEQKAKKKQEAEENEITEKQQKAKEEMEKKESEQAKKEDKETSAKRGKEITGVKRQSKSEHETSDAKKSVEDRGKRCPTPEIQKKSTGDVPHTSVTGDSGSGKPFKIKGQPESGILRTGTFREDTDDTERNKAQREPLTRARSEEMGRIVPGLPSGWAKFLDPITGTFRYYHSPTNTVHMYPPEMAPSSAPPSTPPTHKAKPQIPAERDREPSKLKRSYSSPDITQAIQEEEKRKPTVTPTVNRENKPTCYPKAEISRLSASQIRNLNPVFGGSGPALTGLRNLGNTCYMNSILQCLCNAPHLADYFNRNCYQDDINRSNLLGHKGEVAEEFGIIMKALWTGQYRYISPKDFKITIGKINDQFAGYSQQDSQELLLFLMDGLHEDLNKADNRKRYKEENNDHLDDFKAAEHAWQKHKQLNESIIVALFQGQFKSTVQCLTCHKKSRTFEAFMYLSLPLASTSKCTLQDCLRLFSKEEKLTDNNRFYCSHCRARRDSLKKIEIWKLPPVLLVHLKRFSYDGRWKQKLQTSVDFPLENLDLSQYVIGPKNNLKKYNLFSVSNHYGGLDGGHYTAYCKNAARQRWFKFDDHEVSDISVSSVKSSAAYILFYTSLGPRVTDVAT
Summary of the method: as §1

USP9X = USP9X (UniProt Q93008)
Summary of the method: as §1

UniProt O00487 = target: UniProt O00487
Summary of the method: as §1

Measured: log2 ratio of Biotin-Ahx-Ub-VS probe labelling

USP54, sequence (Q70EL1 whole entry): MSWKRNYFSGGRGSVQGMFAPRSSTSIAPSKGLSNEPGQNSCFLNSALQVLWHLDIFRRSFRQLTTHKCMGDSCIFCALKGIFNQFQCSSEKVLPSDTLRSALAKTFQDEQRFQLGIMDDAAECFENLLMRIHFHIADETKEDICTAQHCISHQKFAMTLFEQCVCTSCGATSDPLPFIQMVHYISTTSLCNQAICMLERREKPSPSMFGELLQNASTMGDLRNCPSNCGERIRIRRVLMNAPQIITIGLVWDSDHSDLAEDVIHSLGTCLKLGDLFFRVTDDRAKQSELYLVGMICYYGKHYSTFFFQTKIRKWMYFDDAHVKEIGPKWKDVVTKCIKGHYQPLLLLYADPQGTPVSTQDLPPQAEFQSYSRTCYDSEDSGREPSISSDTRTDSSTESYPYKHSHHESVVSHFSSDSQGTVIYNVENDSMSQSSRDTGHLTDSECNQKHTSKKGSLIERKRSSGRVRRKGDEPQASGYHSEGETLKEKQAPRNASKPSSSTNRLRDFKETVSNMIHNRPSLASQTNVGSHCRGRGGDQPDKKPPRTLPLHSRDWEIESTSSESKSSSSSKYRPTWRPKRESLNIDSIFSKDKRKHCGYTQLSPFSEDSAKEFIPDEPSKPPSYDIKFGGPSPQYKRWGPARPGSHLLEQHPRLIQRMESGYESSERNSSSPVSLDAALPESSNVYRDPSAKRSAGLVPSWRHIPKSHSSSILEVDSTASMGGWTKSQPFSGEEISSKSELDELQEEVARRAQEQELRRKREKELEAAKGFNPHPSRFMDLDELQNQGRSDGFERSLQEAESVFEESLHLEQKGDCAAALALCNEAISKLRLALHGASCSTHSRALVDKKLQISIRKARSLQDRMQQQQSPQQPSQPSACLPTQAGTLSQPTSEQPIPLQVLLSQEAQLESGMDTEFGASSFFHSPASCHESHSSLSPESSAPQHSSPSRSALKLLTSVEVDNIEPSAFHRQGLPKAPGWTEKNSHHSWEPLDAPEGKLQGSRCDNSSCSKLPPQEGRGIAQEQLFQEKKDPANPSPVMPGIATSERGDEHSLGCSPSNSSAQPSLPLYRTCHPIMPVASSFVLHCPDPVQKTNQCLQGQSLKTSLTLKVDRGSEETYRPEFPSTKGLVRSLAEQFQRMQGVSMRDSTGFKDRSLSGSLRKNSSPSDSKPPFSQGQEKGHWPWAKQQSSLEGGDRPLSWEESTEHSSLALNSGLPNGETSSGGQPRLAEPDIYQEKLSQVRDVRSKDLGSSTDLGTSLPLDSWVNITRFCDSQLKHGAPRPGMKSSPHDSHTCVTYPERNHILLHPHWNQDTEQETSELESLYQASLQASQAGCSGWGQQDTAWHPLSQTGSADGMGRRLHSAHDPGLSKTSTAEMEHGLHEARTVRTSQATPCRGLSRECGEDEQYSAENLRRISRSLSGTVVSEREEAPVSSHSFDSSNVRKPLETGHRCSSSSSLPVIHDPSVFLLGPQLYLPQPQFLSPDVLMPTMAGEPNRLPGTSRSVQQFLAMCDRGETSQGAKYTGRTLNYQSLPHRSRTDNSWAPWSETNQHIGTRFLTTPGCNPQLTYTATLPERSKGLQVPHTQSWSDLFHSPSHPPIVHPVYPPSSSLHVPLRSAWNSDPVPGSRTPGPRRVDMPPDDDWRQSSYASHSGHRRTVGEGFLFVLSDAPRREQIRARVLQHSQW
USP7, sequence (Q93009 whole entry, looked up): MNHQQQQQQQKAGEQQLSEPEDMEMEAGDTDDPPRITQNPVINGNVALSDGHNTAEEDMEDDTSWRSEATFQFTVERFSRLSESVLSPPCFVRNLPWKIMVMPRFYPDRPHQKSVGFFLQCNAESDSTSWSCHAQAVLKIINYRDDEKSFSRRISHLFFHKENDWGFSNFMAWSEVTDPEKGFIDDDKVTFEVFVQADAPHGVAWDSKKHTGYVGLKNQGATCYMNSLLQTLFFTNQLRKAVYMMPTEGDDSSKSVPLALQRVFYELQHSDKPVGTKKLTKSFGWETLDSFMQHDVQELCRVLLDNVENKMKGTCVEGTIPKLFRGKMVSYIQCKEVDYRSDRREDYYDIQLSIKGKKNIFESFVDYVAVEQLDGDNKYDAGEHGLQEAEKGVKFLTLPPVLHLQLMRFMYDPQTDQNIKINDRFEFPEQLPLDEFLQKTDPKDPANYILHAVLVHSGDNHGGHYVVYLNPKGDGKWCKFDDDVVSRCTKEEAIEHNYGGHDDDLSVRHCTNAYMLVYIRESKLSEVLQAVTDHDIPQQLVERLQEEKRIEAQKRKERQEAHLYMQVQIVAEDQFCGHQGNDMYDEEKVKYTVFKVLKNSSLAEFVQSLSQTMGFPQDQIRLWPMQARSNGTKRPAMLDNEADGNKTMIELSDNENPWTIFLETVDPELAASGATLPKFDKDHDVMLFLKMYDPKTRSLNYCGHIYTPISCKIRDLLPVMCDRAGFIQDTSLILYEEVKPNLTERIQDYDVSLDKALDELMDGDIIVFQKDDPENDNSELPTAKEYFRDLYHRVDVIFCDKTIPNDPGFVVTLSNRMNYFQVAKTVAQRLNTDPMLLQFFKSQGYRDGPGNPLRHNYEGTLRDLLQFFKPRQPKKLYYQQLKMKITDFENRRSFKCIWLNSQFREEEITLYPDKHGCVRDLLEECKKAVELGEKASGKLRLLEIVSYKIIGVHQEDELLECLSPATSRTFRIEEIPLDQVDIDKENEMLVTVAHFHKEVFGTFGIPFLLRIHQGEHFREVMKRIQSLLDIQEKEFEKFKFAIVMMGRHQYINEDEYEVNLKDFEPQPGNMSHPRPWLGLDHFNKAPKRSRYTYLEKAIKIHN
USP46, sequence (P62068 whole entry): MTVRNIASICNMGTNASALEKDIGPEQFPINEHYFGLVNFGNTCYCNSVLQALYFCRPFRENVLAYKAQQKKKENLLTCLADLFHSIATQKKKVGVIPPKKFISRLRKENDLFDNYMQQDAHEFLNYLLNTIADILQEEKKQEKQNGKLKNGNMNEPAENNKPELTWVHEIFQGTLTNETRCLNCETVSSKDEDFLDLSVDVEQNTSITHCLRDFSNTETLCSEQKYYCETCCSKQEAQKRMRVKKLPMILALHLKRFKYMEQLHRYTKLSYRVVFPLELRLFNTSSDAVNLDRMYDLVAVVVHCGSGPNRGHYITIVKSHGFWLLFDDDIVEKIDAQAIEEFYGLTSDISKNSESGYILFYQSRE
UniProt O00487, sequence (O00487 whole entry): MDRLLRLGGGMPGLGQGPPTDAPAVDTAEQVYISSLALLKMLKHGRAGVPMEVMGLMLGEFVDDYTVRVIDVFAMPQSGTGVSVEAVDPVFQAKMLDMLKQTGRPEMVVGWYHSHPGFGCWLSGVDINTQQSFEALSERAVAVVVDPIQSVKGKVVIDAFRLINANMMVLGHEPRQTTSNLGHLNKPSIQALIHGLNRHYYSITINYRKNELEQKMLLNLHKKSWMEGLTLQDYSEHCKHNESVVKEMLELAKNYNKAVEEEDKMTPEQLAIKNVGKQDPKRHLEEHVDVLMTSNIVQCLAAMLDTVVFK

CCN1C(=O)C2CN(C(=O)CCl)CCN2C1=O (stereo not given)
inactive: USP42 0.369 | USP46 -0.0317 | USP47 0.124 | USP48 -0.1 | USP5 0.0692 | USP54 -0.191 | USP7 -0.307 | USP8 0.0104 | USP9X -0.106 | UniProt O00487 0.00662
